The results in this text go back to PubChem BioAssay (NCI).

Molecules are shown by their SMILES. This is part of a sample that, as a whole, favours compounds with a hit. Of some 83,000 tested, about 20% had one in any assay.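 48-hour exposure, single concentration, 96-well plates; percent growth endpoint where 0 means no net growth. Active: below 10.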 Unmarked numbers belong to inactive results. Calls of active or inactive are those of the source.

In the assay the test system is HL-60(TB) leukemia. Description: NCI-60 one-dose screen, 48 h (100 = growth as untreated, 0 = no growth, -100 = all killed). To be noted: 10 µM unless noted.
As to `Cc1cc(Cc2cc(C)c(N)cc2N)c(N)cc1N`, the growth is 85.6%.

For the molecule `COc1ccc(N2C(=O)/C(=C/C(Cl)=C/c3ccc([N+](=O)[O-])cc3)SC2=S)cc1`, the growth was -14% (active).

Turning to `c1ccc2nc(Cn3cc[n+](Cc4ccc5ccccc5n4)c3)ccc2c1`, the growth was 8.58% (active).

Consider `CCc1c(Nc2ccc(C)cc2)[nH]c(N)nc1=S`, for which the growth is 99.8%.

For `C=C1C(=O)C2CCN1CC2`, the growth is 97.4%.

Take `COC(=O)c1c2c(c(C)[n+]([O-])c1C)C(=O)C=C(NCc1ccc(Cl)cc1)C2=O`: the growth is -30.5% (active).

Turning to `NC(=O)c1ncn(C2OC(CO)C(O)C2O)n1` (centres undefined), the growth is 83.1%.

`COc1ccc2nc3c(cc2c1)C(=O)CC(C(F)(F)F)C3` (centres undefined): the growth is -15.1% (active).

`N#C/C(=C\c1ccc(-c2ccc(Cl)cc2)o1)c1nc(-c2ccco2)cs1`: the growth is 92.3%.

Consider `Cc1c(C)c2c(c(C)c1OCC(=O)O)CC[C@@](C)(CCC[C@@H](C)CCC[C@@H](C)CCCC(C)C)O2`, for which the growth is 1.94% [50 µM] (active).

In the case of `C=C(CO)[C@@H]1CC[C@]2(COC3CCCCO3)CC[C@]3(C)[C@H](CC[C@@H]4[C@@]5(C)C=C(C=O)C(=O)C(C)(C)[C@@H]5CC[C@]43C)[C@@H]12` (some centres undefined), the growth was -59.8% (active).

Regarding `CC1(C)CC(O)CCCCCCOc2c(CN)cccc2NC(=O)c2nc(cnc2N)-c2ccc(cc2)S1(=O)=O` (centres undefined), the growth was -49.3% (active).

With `CN1CCN(c2ccc3cc(-c4nc5ccccc5[nH]4)c(=O)oc3c2)CC1`, the growth is 73%.

Consider `Nc1cc2c3c(cccc3c1)C(=O)N(CCN1CCCC1)C2=O`, for which the growth was 1.24% (active).

Regarding `O=C1c2ccccc2C(=O)c2c(O)c(Cl)cc(O)c21`, the growth is 122%.

Take `O=C(COC(=O)[C@H](C[Se][Se]C[C@H](NC(=O)c1ccc(Br)cc1F)C(=O)OCC(=O)c1ccc(F)cc1)NC(=O)c1ccc(Br)cc1F)c1ccc(F)cc1`: the growth was -45.3% (active).

For the molecule `O=C(Nc1ccc(Cl)cc1F)c1cc(Br)ccc1O`, the growth is -39.8% (active).

As to `CCCCCCCCCCn1cc[n+](C)c1`, the growth is 51.9%.

`COCC(=O)Oc1cc(-c2ccc(C)cc2C)c(OC(=O)COC)c(-c2ccc(C)cc2C)c1`: the growth is 36.9%.

With `COc1cc(/C=C/C(=O)c2cccc(-n3cc(-c4cc(OC)c(OC)c(OC)c4)[nH]c3=O)c2)cc(OC)c1OC`, the growth is -18.5% (active).

Take `CCCCNc1nc(NC(C)(C)C)nc(NC(C)(C)C)n1`: the growth is 36.6%.

Regarding `CN1CCCCC1CCN1c2ccccc2Sc2ccc(Cl)cc21` (centres undefined), the growth was 42.1%.

As for `Cn1/c(=N/NC(N)=S)ccc2ccccc21`, the growth was 106%.

As for `O=c1cc(CSc2nnc(SCc3cc(=O)oc4c3ccc3ccccc34)o2)c2ccc3ccccc3c2o1`, the growth is 97.8%.

In the case of `Cc1cc(C)cc(Nc2cc(C)nc3nc(C(F)(F)F)nn23)c1`, the growth was 15.4%.

Turning to `C=CCN=c1sc(-c2ccc3ccccc3c2)cn1NC(=O)c1cc2ccc1CCc1ccc(cc1)CC2`, the growth was 49.2%.

On to `NC[C@@H]1O[C@H](O[C@@H]2[C@@H](CO)OC(O[C@@H]3[C@@H](O)[C@H](N)C[C@H](N)[C@H]3OC3O[C@H](CN)[C@@H](O)[C@H](O)[C@H]3N)[C@@H]2O)[C@H](N)[C@@H](O)[C@@H]1O` (some centres undefined), for which the growth was 94.7%.

Turning to `COc1ccc(C(=O)c2cc(OC)c(OC)c(OC)c2OC)cc1O`, the growth was 25.2%.

On to `O=C(CN1CCN(C(=O)c2ccccc2)CC1)Nc1ccccc1SCc1ccccc1`, for which the growth was 80.5%.

Turning to `CCCCCCCCCCCCCCCC[n+]1cccc(C#N)c1`, the growth is 30.4%.

Consider `S=C(Nc1ccccc1)N1CCCCC1`, for which the growth was 93.5%.

In the case of `O=c1cc(Cl)nc2ccccn12`, the growth was 92.9%.

Regarding `COc1ccc(N=C(c2ccccc2)C2C(=O)c3ccccc3C2=O)cc1`, the growth is 61.3%.

On to `N#CC1(O)CCCCC1`, for which the growth was 104%.

`COC12C=C/C(=C(/C(=O)OCCSc3ccnn3C)C(=O)CCCCCCCCC3(OC)C=C/C(=C(/C(=O)OCCSc4ccnn4C)C(=O)CCCCCCCC1)O3)O2`: the growth was -6.91% (active).

As for `COc1cccc(-c2nn(-c3ccccc3)cc2-c2ccnc(NCCCN)c2)c1`, the growth is 39.6%.

On to `COc1cc(/C=C/C(=O)c2ccccc2O)ccc1OCCCOc1cc2c(cc1OC)C(=O)N1CCC[C@H]1C=N2`, for which the growth was -27.4% (active).

Regarding `C/C=C/C/C=C/[C@H](C)C[C@H](O)[C@@H]1C[C@@H]2O[C@H]2/C=C/[C@H](O)[C@@H](O)/C=C/C[C@H](C)CC(=O)O1`, the growth was 76.6%.

In the case of `N#Cc1c(N2CCOCC2)nc(=S)[nH]c1-c1ccccc1`, the growth is 70.2%.
